# Screens (PubChem BioAssay)
# DRD3 antagonist: blocks the human D3 dopamine receptor; D3R cells, DiscoveRx beta-arrestin luminescence, antagonist mode; hits give low values; max response, negative = inhibition, %; 360,000 compounds, 2.5% hits; AID 652054; in the data active = max response below about -50%; inconclusive = no clear call, values can overlap the other calls; also: % is scaled to controls: 0 for no effect and ±100 for the full control effect
# Target sequence (P35462 whole entry, looked up): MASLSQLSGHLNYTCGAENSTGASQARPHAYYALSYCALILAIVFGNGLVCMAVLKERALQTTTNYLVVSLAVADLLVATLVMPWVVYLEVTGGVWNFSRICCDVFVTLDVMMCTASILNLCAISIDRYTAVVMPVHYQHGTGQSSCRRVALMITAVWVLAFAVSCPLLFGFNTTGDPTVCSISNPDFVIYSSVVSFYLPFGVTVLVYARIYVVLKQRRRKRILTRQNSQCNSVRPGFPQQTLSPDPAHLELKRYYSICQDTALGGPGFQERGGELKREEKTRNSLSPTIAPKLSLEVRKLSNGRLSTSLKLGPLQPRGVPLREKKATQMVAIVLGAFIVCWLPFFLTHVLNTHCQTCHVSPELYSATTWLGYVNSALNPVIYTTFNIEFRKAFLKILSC
#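 Cells plated overnight at 1500 cells/well, then exposed to library compounds with dopamine controls for 90 minutes at 37 degrees C. DiscoveRx reagent added for 30–60 minutes at room temperature; luminescence read, quantitative HTS format.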
# DRD3 agonist: activates the human D3 dopamine receptor; P35462; D3R DiscoveRx beta-arrestin cells, luminescence, 90 min; max activation, %; 410,000 compounds, 0.58% hits; AID 652048; in the data active = max activation above about 30%; also: 0% is about no effect
#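 Agonist-mode cell screen: cells plated at 1500/well and incubated overnight at 37 °C, then exposed to library compounds for 90 min at 37 °C. Detection reagent was added for 30–60 min at room temperature, and luminescence was read.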
# ATXN2 expr inh: inhibitors of ATXN2 expression. AID 1745845. HEK-293 ATXN2-luciferase reporter, luminescence, 24 h. 360,000 compounds, 0.72% hits. Potency, µM (titrated, usually from 57 µM), for the others: at the top dose activity change, negative = inhibition, hits mostly inhibitors; also: potency is read from the fitted curve at half-maximal effect; % is scaled to controls: 0 for no effect and ±100 for the full control effect; nearly all actives have a fitted effect of over 55% in size
#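 qHTS (up to 57 uM final) was run with 24 h compound exposure of reporter cells at 37 °C. Each well was multiplexed: SteadyGlo luminescence measured ATXN2-luciferase expression after a fluorogenic Gly-Phe-AFC viability readout (25 uM final).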
# HepG2 tox: kills HepG2 cells in TGF-b inhibitor counter-screen; HepG2 CAGA-GFP viability, ATP luminescence, 18 h; 410,000 compounds, 0.76% hits; Potency, µM (series often up to 46.1 µM), without a hit: at the top dose activity change, negative = cytotoxicity, actives largely listed as cytotoxic; also: potency is read from the fitted curve at half-maximal effect
#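 CellTiter-Glo luminescence gave cytotoxicity after 18 hours at 37 degrees C. The cells were HepG2 CAGA-GFP in 1% FBS DMEM, stimulated with 500 pg/mL TGF-beta after compound addition. %Activity was normalised to no-cell wells (complete cell-killing) and DMSO (no toxicity), and curves were fitted and classified.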
# TGFb SMAD3 inh: inhibitors of TGF-b signaling; HepG2 CAGA-GFP TGF-b/SMAD3 reporter, GFP fluorescence, 18 h; TGF-beta stimulated, 500 pg/mL final; Potency, µM (titrated, usually from 46.1 µM), for the others: at the top dose activity, negative = inhibition, hits mostly inhibitors; 410,000 compounds, 1.2% hits; AID 588855; also: potency is read from the fitted curve at half-maximal effect; % is scaled to controls: 0 for no effect and ±100 for the full control effect; nearly all actives have a fitted effect of over 65% in size
#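 Cell-based qHTS in HEPG2 carrying a CAGA-GFP Smad reporter; compounds added before 500 pg/mL final TGF-beta, 18 h incubation at 37 degrees C, GFP fluorescence quantified per cell by imaging cytometry.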
# S2 tox: viability counter-screen for ATXN expression inhibitors; S2 cells (HEK-293 line with an ATXN2-luciferase reporter) viability, CellTiter-Fluor protease fluorescence, 24 h; Potency, µM (series often up to 56.7 µM), usual class: cytotoxic; 400,000 compounds, 0.49% hits; AID 651635; also: potency is read from the fitted curve at half-maximal effect; nearly all actives have a fitted effect of over 40% in size
# Numbers without * were called inactive; i = inactive; ? = inconclusive; . = no result given. Rows were chosen to be rich in hits. Some 4.8% of all compounds tested hit in one or more screens of this group. Unless noted, calls follow the shape of the dose curve; as a rule, active = well fitted curve in the direction sought with a large enough effect; inconclusive = small, poorly fitted or top-dose-only effect, or another doubt; inactive = no such curve, though single readings can be large; an effect the other way counts as inactive or inconclusive.
SMILES,DRD3 antagonist,DRD3 agonist,ATXN2 expr inh,HepG2 tox,TGFb SMAD3 inh,S2 tox
CCCn1c(CN2CCN(C(=O)OCC)CC2)nc2c1c(=O)n(C)c(=O)n2C,14,127*,1%,-3%,4%,i
COc1ccc(NC(=O)CN2CCN(c3ccccc3Cl)CC2)cc1,-61*,-12,-2%,6%,0%,i
CCOc1ccc2nc(NC(=O)CS(=O)(=O)c3ccc(C)cc3)sc2c1,122,38*,6%,-42%,24%,i
CCOC(=O)C(=CNc1ccccc1C)C(=O)OCC,46,30,-9%,-26%,-4%,i
COc1ccc(C(=O)Oc2c(C)occc2=O)cc1OC,-16,-1,-11%,-1%,10%,i
O=C(N[C@@H](Cc1ccccc1)C(=O)CCl)OCc1ccccc1,-94*,-66,28µM*,-76%,?,16µM*
Cc1ccccc1Cn1nc(C)c(NC(=O)c2noc3c2CC(C(C)(C)C)CC3)c1C (stereo unspecified),4,34*,-14%,3%,?,i
Cn1nnnc1Sc1ncnc2scc(-c3ccccc3)c12,1,4,?,-27%,?,?
COc1cccc(NS(=O)(=O)c2ccc3c(c2)N(C)C(=O)CC(=O)N3C)c1,.,5,11%,-3%,-7%,i
COc1ccc(NC(=O)c2c(NCc3ccc(C)o3)sc3c2CCC(C)C3)cc1 (stereo unspecified),.,-6,?,-25%,?,?
COc1cccc(C(=O)N2CCCC(c3nc(SCCN4CCOCC4)ncc3C)C2)c1 (stereo unspecified),.,.,.,.,.,i
C/C(=N\NC(=O)c1ccc(CN2CCc3ccccc3C2)cc1)c1ccccc1O,-28,-2,16µM*,-1%,?,i
CC(C)C[C@H]1CN=C(Nc2ccccc2)N1CCCC1CCCCC1,-17,-57,25µM*,-22%,-26%,.
Cc1cc(NCCC(C)C)n2nc(C)c(-c3ccccc3)c2n1,4,-12,12%,-29%,2%,i
CN1CCN(c2ccc(CNC(=O)c3ccc(-c4ccc(F)c(F)c4)c4ccoc34)cc2)CC1,-66*,-13,?,-30%,9%,?
COc1cc(/C=C/C(=O)c2ccc(Cl)s2)cc(OC)c1O,?,-46,?,-85%,?,?
Cn1c(CN2CCCC2)nc2cc(NS(=O)(=O)c3ccc(Cl)cc3)ccc21,-104*,-19,0%,-24%,-5%,i
COc1ccc(NC(=O)c2cc3c(=O)n(Cc4cccnc4)ccc3nc2C)c(OC)c1,.,6,3%,1%,4%,i
O=C(COc1ccccc1Cl)N1CCc2ccccc21,8,-10,66%,-21%,-2%,i
Cc1oc(=O)c(NC(=O)c2ccccc2)cc1C(=O)c1ccccc1,?,-1,66%,-91%,?,i
CCOC(=O)N1CCC(NCCNC(=O)c2cccs2)CC1,-77*,-8,26%,2%,-8%,i
Cc1ccc(NC(=O)CCc2nc(-c3ccccc3F)no2)c(C)c1,.,-2,-2%,-7%,0%,i
CC(C)(C)C1CCC(CC2=C(O)c3ccccc3C(=O)C2=O)CC1 (stereo unspecified),.,.,?,.,.,i
Cc1cc(NC(=O)c2c(Cl)cnn2C)no1,-71*,1,3%,-47%,?,i
CCC(CO)Oc1cc(NCc2cccc(Cl)c2)c2ncn(C(C)C)c2c1 (stereo unspecified),?,-9,?,-76%,20µM*,?
SMILES,DRD3 antagonist,DRD3 agonist,ATXN2 expr inh,HepG2 tox,TGFb SMAD3 inh,S2 tox
Cc1ccnc(NS(=O)(=O)c2ccc(NC(=O)c3ccc([N+](=O)[O-])s3)cc2)n1,-19,-2,?,11µM*,?,i
CC12CCC=CC1C(c1ccc(Br)cc1F)N(Cc1ccccc1)C2=O (stereo unspecified),.,.,.,-44%,?,.
Brc1cccc(OCCn2ccnc2)c1,-65*,-3,6%,-4%,-2%,i
C=CC[C@@H](CC(=O)N(CCO)Cc1ccccc1)C(=O)NC[C@H](OC(=O)[C@@H](CC=C)Cc1ccc(F)cc1)c1ccccc1,29,4,?,-91%,?,20µM*
Cc1c(Cl)cccc1Nc1nc(NCCO)c2ccccc2n1,0,-8,-12%,-19%,11µM*,i
Cc1ccc(S(=O)(=O)c2cnc(-c3ccccc3)nc2N2CCN(C)CC2)cc1,?,-15,-1%,-25%,-15%,i
O=[N+]([O-])c1cccc(S(=O)(=O)N2CCN(c3nc(-c4ccccc4)nc4ccccc34)CC2)c1,.,.,.,3%,1%,.
COc1ccc(-c2c(C)nn3c4c(cnc23)C(=O)CC(c2ccc(C)cc2)C4)cc1 (stereo unspecified),.,-7,-9%,-8%,5%,i
CC1CC(C)CN(S(=O)(=O)c2ccc(C(=O)Nc3nnc(-c4cccs4)o3)cc2)C1 (stereo unspecified),6,2,?,-21%,-8%,?
O=C(c1ccc(Br)o1)N(Cc1ccccc1)c1ccccn1,11,32*,-13%,-26%,-23%,i
COc1cc(OC)c(/C=C/c2cc3ccccc3c[n+]2C)c(OC)c1,.,.,.,-37%,7.9µM*,.
COc1ccc(CNC(=O)CCC(=O)N2CC3CCCN3c3ccccc32)cc1 (stereo unspecified),.,-6,.,-33%,0%,.
O=C(NCCN1CCC(n2c(=O)[nH]c3ccccc32)CC1)c1cccs1,-103*,-17,7%,.,.,i
CC(O)(c1ccc(F)c(F)c1)c1nc(-c2cccc(F)c2)cs1 (stereo unspecified),5,-5,-9%,-24%,?,i
Cc1ccsc1C(=O)C1CCCN(Cc2cccn2-c2ccc(Cl)cn2)C1 (stereo unspecified),-67*,-12,.,-29%,?,?
COc1ccc(CCC(=O)NCc2ccc3c(c2)CCN3C(=O)c2ccccc2)cc1,.,1,.,3%,28%,.
CN=c1scc(-c2cccs2)n1/N=C/c1ccccc1O,28,3,?,-72%,?,?
N#Cc1c(NC(=O)c2cccc3ccccc23)sc2c1CCCC2,.,.,12%,.,.,.
Cc1ccc(C(=O)NCc2ccc3c(c2)CCN3C(=O)c2ccc(C)cc2)cc1,.,3,.,-23%,-22%,.
CC(C)OCCCNC(=O)CSc1c2c(nc3ccc(Cl)cc13)CCCC2,.,-11,.,-55%,11µM*,.
CC1=Nc2cc(C(=O)NCCN3CCOCC3)ccc2Sc2c(C)ccc(C)c21,-1,2,.,-62%,16µM*,i
